# CYP2C9 activ: human CYP2C9 activators, primary screen, biochemical, luminescence. Cytochrome P450 2C9 (Homo sapiens), P11712. recombinant CYP2C9, luciferin-H conversion; active compounds read high; factor 1 = untreated enzyme, 0 = blocked. activation factor at 5 µM. actives 1.4% (n = 96,000);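 active means activation factor of 2 or more for CYP2C9 at a 5 µM dose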;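 further: 0 = sulfaphenazole-blocked wells and 1 = vehicle-only wells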
# CYP2C19 act: human CYP2C19 activators, primary screen, biochemical, luminescence. Cytochrome P450 2C19 (Homo sapiens), P33261. recombinant CYP2C19, luciferin-H EGE luminescence; active compounds read high; 0 = fully inhibited enzyme, 1 = untreated enzyme. activation factor at 5 µM. 96,000 tested, under 10 active;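 active means activation factor of at least 2 at 5 µM in the primary screen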;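 further: 0 = wells with 2.5 mM tranylcypromine and 1 = vehicle-only wells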
# Target sequence (P33261 whole entry, looked up): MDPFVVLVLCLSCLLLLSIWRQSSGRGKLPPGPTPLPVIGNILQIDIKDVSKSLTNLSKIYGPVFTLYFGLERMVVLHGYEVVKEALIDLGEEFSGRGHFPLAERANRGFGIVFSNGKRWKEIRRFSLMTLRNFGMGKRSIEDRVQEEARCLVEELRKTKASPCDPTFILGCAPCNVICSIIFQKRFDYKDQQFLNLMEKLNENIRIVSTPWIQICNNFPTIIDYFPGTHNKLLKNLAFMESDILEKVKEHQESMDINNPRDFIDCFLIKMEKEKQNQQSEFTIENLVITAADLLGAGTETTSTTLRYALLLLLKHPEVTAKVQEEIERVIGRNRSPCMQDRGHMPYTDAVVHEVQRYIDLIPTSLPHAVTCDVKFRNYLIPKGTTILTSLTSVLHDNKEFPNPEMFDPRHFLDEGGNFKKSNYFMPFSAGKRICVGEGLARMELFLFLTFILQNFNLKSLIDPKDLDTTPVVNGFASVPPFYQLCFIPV
# sEH activator: soluble epoxide hydrolase activators, primary screen, biochemical, human sEH; Bifunctional epoxide hydrolase 2 (Homo sapiens), P34913; purified human sEH enzymatic activity, activator screen; activation, % at 2 µM; actives 0.04% (n = 91,000); in the data active means activation above about 37%
# sEH inhibitor: soluble epoxide hydrolase inhibitors, primary screen, biochemical, human sEH; actives 0.34% (n = 91,000); inhibition, % at 2 µM; AID 707, 2007; Bifunctional epoxide hydrolase 2 (Homo sapiens), P34913; recombinant human sEH enzymatic activity assay; in the data active means inhibition above about 80%
# CYP2C9 inhib: blockers of cytochrome P450 2C9 activity – biochemical, luminescence, ADME assay, primary screen | inhibition, % at 5 µM | CYP2C9 Supersomes, luciferin-H conversion | actives 20% (n = 96,000) | P11712;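 active means blocking of liver enzyme CYP2C9 beyond about 50% at 5 µM, limit read from the data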
# CYP2C19 inh: blockers of cytochrome P450 2C19 activity – biochemical, luminescence, ADME assay, primary screen. P33261. CYP2C19 Supersomes, luciferin-H EGE luminescence, 30 min. inhibition, % at 5 µM. actives 21% (n = 96,000);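 active means CYP2C19 inhibition above a set limit at 5 µM in the primary screen, cut at about 50% in these data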;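 further: plate controls were negative control wells for no effect and 2.5 mM tranylcypromine positive control for full effect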
# Active calls of the source: *; . = no result shown. The list is not random: actives were taken first. Their share in the collection is about 27%.
SMILES,CYP2C9 activ,CYP2C19 act,sEH activator,sEH inhibitor,CYP2C9 inhib,CYP2C19 inh
Cc1ccc2c(C)nc(NC3=NCN(C(C)C)CN3)nc2c1,.,.,-11,11,.,.
Cc1ccnc(SCC(=O)Nc2oc(-c3ccccc3)c(-c3ccccc3)c2C#N)n1,0.1,0.6,4,-4,88*,36
COc1ccccc1C1C=C(c2ccccc2)Nc2nnnn21 (centres undefined),.,.,1,2,.,.
CCOc1ccc(-n2c(COc3ccccc3)nnc2SCC(N)=O)cc1,0.6,0.2,7,-8,37,76*
CC(C)N1CC(C(=O)O)CC1=O (centres undefined),1.1,1,15,-15,-15,1
O=C(NCc1ccoc1)c1ccc(NC(=O)c2ccccc2Cl)cc1,0.9,0.9,12,-9,14,6
COc1cc(NC(=O)CN(C)S(=O)(=O)c2ccc3c(c2)CCC(=O)N3)cc(OC)c1,0.4,0.7,0,-3,62*,28
Cc1cccc(N=c2oc3cc(O)ccc3cc2C(N)=O)c1,0.3,0.8,6,-8,69*,18
COc1ccccc1OCC(=O)Nc1ccc(Cl)cc1,.,.,17,-16,.,.
COc1ccc(S(=O)(=O)Nc2cccc(SC)c2)cc1OC,.,.,14,-16,.,.
CCCn1nnnc1SCC(=O)NCc1ccc(OC)cc1,1.1,0.8,.,.,-14,20
COC(=O)c1cccc(NC2CC(=O)N(c3ccc(OC)c(OC)c3)C2=O)c1 (centres undefined),0.9,0.5,.,.,10,53*
CCOc1ccccc1-c1nc(-c2ccc(NC(=O)Cc3ccc(OC)cc3)cc2)no1,1.9,0.4,1,0,-90,56*
O=C(c1ccco1)N1CCN(CC(O)COc2ccc3oc4ccccc4c3c2)CC1 (centres undefined),0.5,0.9,4,-5,51*,15
CCOc1ccc(N2CC(=O)N/C2=N\c2nc(C)cc(C)n2)cc1,1,1.1,-2,2,-4,-7
O=c1[nH]c2ccccc2n1CCC1CCCCC1,0.4,0.1,-8,10,56*,93*
Oc1ccc(CN2CCc3ccccc3C2)c2cccnc12,1.3,1,5,-8,-30,0
CCO/C=C/C(O)(CNC(=O)COc1ccccc1F)C(F)(F)F (centres undefined),0.7,0.2,-7,9,26,85*
COc1cccc(N2CCN(C(=O)C3C4C=CC5(CN(Cc6ccccc6Cl)C(=O)C35)O4)CC2)c1 (centres undefined),0.4,0.8,.,.,62*,22
COC(=O)c1cc(C#N)c(NCc2ccccc2)nc1C,1,0.9,-1,2,4,11
Cc1nc2ccccc2c(=O)n1NC(=O)c1ccco1,.,.,0,0,.,.
O=C1C(=O)N(CCCn2ccnc2)C(c2cccnc2)/C1=C(/O)c1ccc(Br)cc1 (centres undefined),.,.,-2,2,.,.
OCCn1c(SCCOc2ccccc2F)nc2ccccc21,0.5,0.1,-14,18,52*,94*
CC(=O)Nc1nonc1-c1nc2ccccc2n1CC1CC1,0.6,0.8,-3,5,40,19
COc1ccc(C=O)cc1CSc1nnc(COc2cccc3cccnc23)o1,.,.,-5,4,.,.
SMILES,CYP2C9 activ,CYP2C19 act,sEH activator,sEH inhibitor,CYP2C9 inhib,CYP2C19 inh
CCCC(=O)Nc1ccc(C(=O)NNC(=S)NC(=O)c2cccs2)cc1,0.7,0.9,0,-3,28,7
CC(C)N(Cc1nc(-c2ccccc2)no1)C(=O)CN(C)S(=O)(=O)c1ccccc1,0.3,0.2,-13,8,69*,79*
CC1CCN(CC(=O)Nc2sc3c(c2C#N)CCC3)CC1,0.4,0.6,.,.,56*,43
Cc1c(C(=O)Nc2ccccc2)sc2nc(-c3ccccc3)cn12,0.2,0.3,9,-8,76*,70*
CCN(CC)CCNc1nc2cc(OC)c(OC)cc2c2nc(-c3ccccc3)nn12,1.3,1,-12,11,-25,-4
COc1cccc2cc(/C(C)=N/Nc3nc(-c4cc(C)ccc4C)cs3)c(=O)oc12,0.8,1.2,-9,10,19,-18
CCOC(=O)N1CCC(N2Cc3cccc(C(=O)NC(C)c4ccc5c(c4)OCCO5)c3C2=O)CC1 (centres undefined),0,0.2,-13,16,98*,82*
COCCNC(=O)NC(=O)COC(=O)c1cc([N+](=O)[O-])ccc1Sc1nc(C)cs1,0.8,1,8,-7,21,4
CCS(=O)(=O)NCc1csc(-c2ccccc2)n1,1,0.3,.,.,0,70*
CCOC(=O)C(Cc1ccccc1)NC(=O)Cn1nnc(-c2ccc(SC)cc2)n1 (centres undefined),0.9,0.3,-1,0,15,67*
O=C(Cc1ncc(C(F)(F)F)cc1Cl)N1CCN(c2cccc(Cl)c2)CC1,1.6,0.2,13,-11,-60,84*
COc1ccc(C2Nc3ccccc3C(=O)N2Cc2ccco2)cc1COc1ccc(F)cc1 (centres undefined),.,.,-2,3,.,.
CCCCCCS(=O)Cc1ccccc1 (centres undefined),1.1,0.1,.,.,-5,91*
COc1ccc(NC(=O)CSc2nnc(CCC(=O)Nc3ccc(C)c(Cl)c3)n2C)cc1,0.3,0.9,-3,3,66*,12
COc1cccc(N2CC34C=CC(O3)C(C(=O)O)C4C2=O)c1 (centres undefined),0.9,1.2,-6,5,10,-16
O=C(NC1(C(F)(F)F)NC(=O)N(Cc2cccnc2)C1=O)c1ccncc1 (centres undefined),0.4,0.9,4,-3,60*,10
Clc1ccccc1Nc1ncnc2c1nnn2Cc1ccccc1,1,0.6,-9,7,2,37
COc1ccc2[nH]c(=O)c(CN(CCO)C(=O)c3ccccc3F)cc2c1,0.9,1,-4,3,6,-2
CCN1CCN(C(c2ccccc2F)c2nnnn2Cc2ccc3c(c2)OCO3)CC1 (centres undefined),0.9,0.7,0,0,11,30
Cc1cccc2c(=O)cc(C)n(CC(=O)N3CCCCC3)c12,0.8,0.1,0,1,24,88*
Cn1c(=O)cc(OCC(=O)N2CCC(N3CCCCC3)CC2)c2ccccc21,1.2,1.2,.,.,-17,-22
CCOC(=O)c1cc(C#N)c(SC)nc1-c1ccccc1,0.5,0.8,7,-8,47,17
O=C(CSc1nnc(Cc2ccccc2)n1Cc1ccco1)NC12CC3CC(CC(C3)C1)C2,0.6,0.6,-15,17,39,37

# High-throughput results as filed in PubChem BioAssay.
